Active and inactive are the calls of the source. Rule for the calls: active = hit-call score of the fitted dose curve at least 0.9, where 1 is the maximum; inactive = score below 0.9.
Assays:
[1] = read-out: Vascular endothelial growth factor receptor 2 (Homo sapiens) (UniProt P35968); assay: BSK_4H_VEGFRII: BioMAP Diversity Plus: 4H Assay for Vascular endothelial growth factor receptor 2 (VEGFR2) Biomarker Activity (AID 2283031); conditions: primary human endothelial cells (HUVEC); actives raise or lower the signal;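 for AC50: cell-surface VEGFR2 protein level quantified by ELISA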
In short: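 VEGFRII levels on human vascular endothelial primary cells were determined by ELISA at 24 hours post-dosing, with gain- or loss-of-signal fitted against DMSO controls.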

[2] = read-out: Human Leukocyte Antigen - DR isotype (HLADR), HLA-DRA (gene 3122); assay: BSK_BE3C_HLADR: BioMAP Diversity Plus: BE3C Assay for Human Leukocyte Antigen - DR isotype (HLADR) Biomarker Activity (AID 2283032); conditions: primary human bronchial epithelial cells; actives raise or lower the signal
In short: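 Cell-surface HLA-DR ELISA readout at 24 h after dosing in the BE3C primary human lung bronchial epithelial system; gain or loss of signal against DMSO, with parallel sulforhodamine B staining of total protein for overt cytotoxicity.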

[3] = read-out: Vascular cell adhesion molecule 1 (VCAM1), VCAM1 (gene 7412); assay: BSK_4H_VCAM1: BioMAP Diversity Plus: 4H Assay for Vascular cell adhesion molecule 1 (VCAM1) Biomarker Activity (AID 2283033); conditions: primary human endothelial cells (HUVEC); actives raise or lower the signal
In short: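 VCAM-1 ELISA read 24 h after chemical dosing of HUVEC in the BioMAP 4H system, with gain or loss of signal fitted relative to DMSO. Parallel SRB staining (560 nm) checked overt cytotoxicity.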

[4] = read-out: Interferon-gamma inducible Protein 10 (IP10), CXCL10 (gene 3627); assay: BSK_BE3C_IP10: BioMAP Diversity Plus: BE3C Assay for Interferon-gamma inducible Protein 10 (IP10) Biomarker Activity (AID 2283034); conditions: primary human bronchial epithelial cells; actives raise or lower the signal
In short: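 IP-10 quantified by ELISA in human primary bronchial epithelial cell cultures at 24 hours post-dosing. Gain or loss of signal fitted relative to DMSO; parallel SRB staining assessed overt cytotoxicity.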

[5] = read-out: Monokine induced gamma interferon (MIG), CXCL9 (gene 4283); assay: BSK_BE3C_MIG: BioMAP Diversity Plus: BE3C Assay for Monokine induced gamma interferon (MIG) Biomarker Activity (AID 2283035); conditions: primary human bronchial epithelial cells; actives raise or lower the signal
In short: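 Dose cells (human primary bronchial epithelial), incubate 24 h, quantify MIG by ELISA, then fit concentration–response in both directions relative to DMSO control.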

[6] = read-out: Transforming growth factor beta 1 (TGFb1), TGFB1 (gene 7040); assay: BSK_BE3C_TGFb1: BioMAP Diversity Plus: BE3C Assay for Transforming growth factor beta 1 (TGFb1) Biomarker Activity (AID 2283036); conditions: primary human bronchial epithelial cells; actives raise or lower the signal
In short: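 ELISA readout of TGF-b1 from human lung bronchial epithelial primary cells, taken 24 h post-treatment. Gain or loss of signal fitted relative to DMSO baseline, with parallel SRB staining for overt cytotoxicity.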

[7] = read-out: Plasminogen activator inhibitor-1 (PAI1), SERPINE1 (gene 5054); assay: BSK_BE3C_PAI1: BioMAP Diversity Plus: BE3C Assay for Plasminogen activator inhibitor-1 (PAI1) Biomarker Activity (AID 2283037); conditions: primary human bronchial epithelial cells; actives raise or lower the signal
In short: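 PAI-1 was measured by ELISA in human primary bronchial epithelial cultures 24 h after chemical dosing, with cytotoxicity checked by SRB total-protein staining in parallel cultures. Activity was fitted in both directions relative to DMSO.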

[8] = read-out: Urokinase-type plasminogen activator receptor (uPAR), PLAUR (gene 5329); assay: BSK_BE3C_uPAR: BioMAP Diversity Plus: BE3C Assay for Urokinase-type plasminogen activator receptor (uPAR) Biomarker Activity (AID 2283039); conditions: primary human bronchial epithelial cells; actives raise or lower the signal;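 note: cells exposed to compound for one day before measurement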
In short: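 uPAR levels were measured by ELISA after 24 h compound treatment of primary human bronchial epithelial cells, fitted in both directions relative to DMSO. Parallel SRB staining served as the cytotoxicity read-out.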

[9] = read-out: Interleukin-6 (IL6), IL6 (gene 3569); assay: BSK_CASM3C_IL6: BioMAP Diversity Plus: CASM3C Assay for Interleukin-6 (IL6) Biomarker Activity for (AID 2283040); conditions: primary human coronary artery smooth muscle cells; actives raise or lower the signal
[10] = read-out: Tissue plasminogen activator (tPA), PLAT (gene 5327); assay: BSK_BE3C_tPA: BioMAP Diversity Plus: BE3C Assay for Tissue plasminogen activator (tPA) Biomarker Activity (AID 2283041); conditions: primary human bronchial epithelial cells; actives raise or lower the signal;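 note: tPA level quantified by ELISA one day after compound addition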
In short: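 tPA measured by ELISA 24 h after dosing human primary bronchial epithelial cells (BE3C system). Changes in either direction were fitted against DMSO. Parallel cultures were stained with SRB to flag overt cytotoxicity.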

[11] = read-out: Interleukin-8 (IL8), CXCL8 (gene 3576); assay: BSK_CASM3C_IL8: BioMAP Diversity Plus: CASM3C Assay for Interleukin-8 (IL8) Biomarker Activity (AID 2283042); conditions: primary human coronary artery smooth muscle cells; actives raise or lower the signal;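 note: IL-8 protein level quantified by ELISA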
[12] = read-out: Human Leukocyte Antigen - DR isotype (HLADR), HLA-DRA (gene 3122); assay: BSK_CASM3C_HLADR: BioMAP Diversity Plus: CASM3C Assay for Human Leukocyte Antigen - DR isotype (HLADR) Biomarker Activity (AID 2283043); conditions: primary human coronary artery smooth muscle cells; actives raise or lower the signal;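 note: cell-surface HLA-DR protein level quantified by ELISA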
[13] = read-out: Macrophage colony-stimulating factor (MCSF), CSF1 (gene 1435); assay: BSK_CASM3C_MCSF: BioMAP Diversity Plus: CASM3C Assay for Macrophage colony-stimulating factor (MCSF) Biomarker Activity (AID 2283044); conditions: primary human coronary artery smooth muscle cells; actives raise or lower the signal;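 note: M-CSF protein amount quantified by ELISA after 24 h exposure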
[14] = read-out: Low-density lipoprotein receptor (LDLR), LDLR (gene 3949); assay: BSK_CASM3C_LDLR: BioMAP Diversity Plus: CASM3C Assay for Low-density lipoprotein receptor (LDLR) Biomarker Activity (AID 2283045); conditions: primary human coronary artery smooth muscle cells; actives raise or lower the signal;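 note: LDLR protein level on the cell surface quantified by ELISA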
[15] = read-out: Monocyte Chemoattractant Protein-1 (MCP1), CCL2 (gene 6347); assay: BSK_CASM3C_MCP1: BioMAP Diversity Plus: CASM3C Assay for Monocyte Chemoattractant Protein-1 (MCP1) Biomarker Activity (AID 2283046); conditions: primary human coronary artery smooth muscle cells; actives raise or lower the signal;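 note: MCP-1 level quantified by ELISA 24 h after dosing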
[16] = BSK_CASM3C_Proliferation: Cell Proliferation Assessment in the BioMAP Diversity Plus: CASM3C Assay (AID 2283047); conditions: primary human coronary artery smooth muscle cells;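 note: sulforhodamine B total protein stain as relative cell number at 560 nm; sub-confluent cells exposed 48 h before staining; fitted both ways against DMSO so gain or loss of cell number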
[17] = read-out: Monokine induced gamma interferon (MIG), CXCL9 (gene 4283); assay: BSK_CASM3C_MIG: BioMAP Diversity Plus: CASM3C Assay for Monokine induced gamma interferon (MIG) Biomarker Activity (AID 2283048); conditions: primary human coronary artery smooth muscle cells; actives raise or lower the signal;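 note: MIG protein level measured by ELISA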
[18] = read-out: serum amyloid A (SAA), SAA1 (gene 6288); assay: BSK_CASM3C_SAA: BioMAP Diversity Plus: CASM3C Assay for serum amyloid A (SAA) Biomarker Activity (AID 2283049); conditions: primary human coronary artery smooth muscle cells; actives raise or lower the signal;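 note: SAA protein level quantified by ELISA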
[19] = BSK_CASM3C_SRB: Viability Assessment in the BioMAP Diversity Plus: CASM3C Assay (AID 2283050); conditions: primary human coronary artery smooth muscle cells

Measured: AC50

Cc1cc(Cl)ccc1OCC(=O)O
inactive: [1] | [2] | [3] | [4] | [5] | [6] | [7] | [8] | [9] | [10] | [11] | [12] | [13] | [14] | [15] | [16] | [17] | [18] | [19]

CC(C)(C)c1ccc(CSc2cnn(C(C)(C)C)c(=O)c2Cl)cc1
inactive: [3] | [5] | [8] | [9] | [10] | [11] | [12] | [13] | [15] | [17] | [18] | [19]
active: [1] 12.3 µM | [2] 7.02 µM | [4] 23.5 µM | [6] 832 nM | [7] 14.2 µM | [14] 20 µM | [16] 6.17 µM

O=C(O)COc1nc(Cl)c(Cl)cc1Cl
active: [6] 245 nM
inactive: [1] | [2] | [3] | [4] | [5] | [7] | [8] | [9] | [10] | [11] | [12] | [13] | [14] | [15] | [16] | [17] | [18] | [19]

CCOC(=O)CC(SP(=S)(OC)OC)C(=O)OCC (stereo unspecified)
inactive: [1] | [2] | [3] | [4] | [5] | [6] | [7] | [8] | [9] | [10] | [11] | [12] | [13] | [14] | [15] | [16] | [17] | [18] | [19]

Cc1ccc(-c2c(Cl)nc(C#N)n2S(=O)(=O)N(C)C)cc1
inactive: [5] | [6] | [8] | [9] | [10] | [11] | [12] | [13] | [14] | [15] | [16] | [17] | [18] | [19]
active: [1] 20 µM | [2] 5.94 µM | [3] 16.6 µM | [4] 6.57 µM | [7] 3.97 µM

COP(=S)(OC)Oc1nc(Cl)c(Cl)cc1Cl
inactive: [1] | [2] | [4] | [5] | [6] | [7] | [8] | [9] | [10] | [11] | [12] | [13] | [14] | [15] | [17] | [18] | [19]
active: [16] 32.1 µM

COC(=O)C=C(C)OP(=O)(OC)OC
inactive: [1] | [2] | [3] | [4] | [5] | [6] | [7] | [8] | [9] | [10] | [11] | [12] | [13] | [14] | [15] | [16] | [17] | [18] | [19]

N#CC(CCc1ccc(Cl)cc1)(Cn1cncn1)c1ccccc1 (stereo unspecified)
active: [2] 31.2 µM | [4] 33.7 µM
inactive: [1] | [3] | [5] | [6] | [7] | [8] | [9] | [10] | [11] | [12] | [13] | [14] | [15] | [16] | [17] | [18] | [19]

From PubChem BioAssay (EPA / NIEHS)
